The values that follow come from PubChem BioAssay.

Assay [1] can be described thus: restoration of touch response, mutant HTT neurons – whole organism, C. elegans mechanosensory neurons, N-terminal huntingtin (AID 1599). The conditions noted are these: C. elegans polyQ-huntingtin mechanosensory neurons, stronger effect = higher value.
Assay [2] is described as follows: glutamate transport activators, MN-1 cells, MN-1 cell line (AID 1612).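 Note: tested at 1 µM final; 0% = mean of DMSO vehicle wells on each plate; positive means more glutamate uptake than control and negative means less.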 Conditions: MN-1 motor neuron cells, stronger effect = higher value.
The nature of assay [3]: 75Q-TubH aggregate inhibition, S. cerevisiae, yeast (AID 1616). Conditions: S. cerevisiae 75Q-TubH polyglutamine aggregation suppression; stronger effect = higher value.
Assay [4] in a line: compounds altering viability of human ES cells (AID 493140).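 Note: cells exposed to compounds for four days before counting.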 The conditions noted are these: human embryonic stem cell survival screen; stronger effect = higher value.
In assay [5] the test system is Aerobactin synthetase IucA (Klebsiella pneumoniae, hypervirulent). In words: biochemical IucA inhibition screen of LOPAC library by absorbance (AID 1346212).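 Note: 100% = no compound wells and 0% = no enzyme wells.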 The conditions noted are these: IucA enzyme assay, absorbance (OD) readout; stronger effect = lower value;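 tested at 8 µM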.
Assay [6] is described as follows: blockers of polyQ-driven CASP3 activation – cell-based (AID 1583). Conditions: polyglutamine-induced caspase-3 activation, cell assay; stronger effect = higher value;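 tested at 10 µM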.
The target of assay [7] is ATP-dependent translocase ABCB1 (Homo sapiens) (UniProt P08183). In words: P-glycoprotein substrate transport blockade – cell-based (AID 377; in the data active = fluorescence slope change above about 50%). Conditions: MDR1-expressing cells, fluorescent substrate accumulation slope; stronger effect = higher value; concentration not given here.
ATP-dependent translocase ABCB1 (Homo sapiens), sequence (P08183 whole entry, looked up): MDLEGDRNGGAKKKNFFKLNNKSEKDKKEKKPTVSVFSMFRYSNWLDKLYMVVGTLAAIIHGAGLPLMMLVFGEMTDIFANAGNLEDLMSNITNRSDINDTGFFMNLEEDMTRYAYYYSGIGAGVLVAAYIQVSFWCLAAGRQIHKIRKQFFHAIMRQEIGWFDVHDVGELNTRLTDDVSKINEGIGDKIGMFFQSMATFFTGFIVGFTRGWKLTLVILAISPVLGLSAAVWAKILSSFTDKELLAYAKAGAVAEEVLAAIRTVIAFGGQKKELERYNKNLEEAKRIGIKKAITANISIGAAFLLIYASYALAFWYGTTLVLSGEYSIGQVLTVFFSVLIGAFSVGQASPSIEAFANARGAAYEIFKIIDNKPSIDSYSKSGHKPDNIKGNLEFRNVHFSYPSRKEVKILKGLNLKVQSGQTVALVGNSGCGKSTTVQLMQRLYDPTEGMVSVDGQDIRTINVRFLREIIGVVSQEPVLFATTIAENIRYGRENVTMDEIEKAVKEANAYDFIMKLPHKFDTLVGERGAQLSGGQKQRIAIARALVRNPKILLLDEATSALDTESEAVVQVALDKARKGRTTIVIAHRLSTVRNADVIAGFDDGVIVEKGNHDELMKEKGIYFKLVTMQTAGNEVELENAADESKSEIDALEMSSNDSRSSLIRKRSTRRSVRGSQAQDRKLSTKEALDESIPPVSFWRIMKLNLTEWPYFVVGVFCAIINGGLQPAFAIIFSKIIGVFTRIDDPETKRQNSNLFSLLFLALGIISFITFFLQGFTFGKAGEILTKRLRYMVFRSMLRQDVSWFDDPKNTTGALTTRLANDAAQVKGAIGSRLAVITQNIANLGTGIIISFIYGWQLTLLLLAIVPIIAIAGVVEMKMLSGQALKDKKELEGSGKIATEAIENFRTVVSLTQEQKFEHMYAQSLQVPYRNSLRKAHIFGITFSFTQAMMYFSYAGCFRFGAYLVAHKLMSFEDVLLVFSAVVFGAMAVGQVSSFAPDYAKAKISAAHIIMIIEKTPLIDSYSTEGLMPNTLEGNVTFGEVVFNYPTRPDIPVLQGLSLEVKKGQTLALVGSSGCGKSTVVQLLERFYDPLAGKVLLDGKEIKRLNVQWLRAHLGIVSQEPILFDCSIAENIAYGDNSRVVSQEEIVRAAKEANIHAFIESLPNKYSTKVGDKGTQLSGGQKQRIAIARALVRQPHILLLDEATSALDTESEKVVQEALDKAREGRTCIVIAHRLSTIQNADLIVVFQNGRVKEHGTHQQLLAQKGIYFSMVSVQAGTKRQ
Assay [8] can be described thus: GFP-Q80 aggregate reduction, neuronal-like cells, cell-based, NGF-treated PC12, GFPQ80 (AID 1614).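 Note: lower means fewer inclusions and 0 means no inclusions at all.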 The conditions noted are these: PC12 NGF-treated GFP-polyQ80 inclusion reduction.
A short description of assay [9]: compounds altering circadian rhythm period length – cell-based, LOPAC library, luminescence reporter (AID 2774).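 Note: values are relative to mean of DMSO wells on each plate.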 Conditions: circadian reporter cells, at 7 µM, actives lie on both sides.
The subject of assay [10] is Hepatitis C virus NS3 helicase. Kind of assay: blockers of NS3h binding to ssDNA – biochemical, fluorescence polarization, LOPAC1280 library, primary screen (AID 687035; in the data active = inhibition above about 37%). Conditions: Purified HCV NS3 helicase, Cy5-dT15 ssDNA binding fluorescence polarization; stronger effect = higher value; concentration not given here.
The nature of assay [11]: compounds altering Cy5-DNA-NS3h complex signal – biochemical, LOPAC1280, artefact control for HCV NS3 helicase inhibitor project (AID 687037). The conditions noted are these: Cy5-DNA-NS3h complex fluorescence interference counterscreen. Background: A counterscreen serves to expose hits that act by an unwanted route or on another target.
A short description of assay [12]: blockers of cellular phospholipid synthesis – cell-based, LOPAC library, screen 4, primary screen (AID 1347384). The conditions noted are these: animal cells, phospholipid biosynthesis inhibition screen; at 10 µM.

Inconclusive results are not listed. For some of these results: Potency and affinity values are given separately. The source made the active and inactive calls. Unless noted, the rule behind the calls is not given here.

For `CC(=O)[O][Hg][c]1ccccc1`, in [1], the rescue above control was found to be 0. Besides, the glutamate uptake change in [2] is -17.8%. The compound also returned an aggregation suppression score in assay [3] of -0.131.
Turning to `N[C@@H]1C[C@H]1c1ccccc1`, in [4], the survival is 34.7 (inactive). In assay [5], the remaining activity (usually the signal under treatment as a percentage of the control signal) was 95.5% (inactive).
Consider `CC1=C2[C@H]3OC(=O)[C@@H](C)[C@@H]3CC[C@@]2(C)C=CC1=O`, for which the survival in assay [4] is 2.25 (inactive).
In the case of `CC[n+]1c(-c2ccccc2)c2cc(N)ccc2c2ccc(N)cc21`, the inhibition (in general, the drop in the measured response relative to a control, in per cent) in assay [6] worked out at 24.8%. Also, in [1], the rescue above control is 0. Further, the glutamate uptake change in assay [2] was determined as 5.78%. This compound had an aggregation suppression score in [3] of 0.0827.
Take `COc1c2c(cc3c1OCO3)CCN(C)C2`: the fluorescence slope change in assay [7] was 4% (inactive). For the same compound, the survival in assay [4] was 4.08 (inactive).
For the compound `COc1ccc(Cc2nccc3cc(OC)c(OC)cc23)cc1OC`, the fluorescence slope change in assay [7] is 84.8% (active). Further, the inhibition in assay [6] was 3.42%; in assay [10], -1% (inactive). Further, the rescue above control in assay [1] was determined as 14.9. The glutamate uptake change in assay [2] was -13.9%. Further, the inclusion score in assay [8] is 2. This compound also had an aggregation suppression score in assay [3] of 1.65. For the same compound, the period change in [9] is -0.02 h (inactive). In addition, the survival in [4] was 5.5 (inactive). Also, the fluorescence ratio (interference) in [11] is 1 (inactive). Also, in [5], the remaining activity was 119% (inactive).
For `NCCc1cc(O)c(O)cc1O`, in assay [6], the inhibition was 18.9%. In addition, in assay [1], the rescue above control is -4.94. In addition, the glutamate uptake change in [2] was -13.1%. In assay [3], this compound returned an aggregation suppression score of 1.41.
With `C[C@H]1C(=O)O[C@@H]2CCN3CC=C(COC(=O)[C@](C)(O)[C@]1(C)O)[C@H]23`, in assay [7], the fluorescence slope change is 24.9% (inactive). For the same compound, in assay [6], the inhibition is 11.2%. In addition, the rescue above control in assay [1] is 10.3. Also, the glutamate uptake change in [2] was 4%. The compound also gave an inclusion score in [8] of 2. This compound also yielded an aggregation suppression score in assay [3] of 1.12. The survival in assay [4] is 1.5 (inactive).
As for `CC(C)(C)NCC(O)c1cc(Cl)c(N)c(Cl)c1` (stereo unspecified), in assay [7], the fluorescence slope change is -2.7% (inactive). The inhibition in [6] amounted to 5.01%. For the same compound, the rescue above control in assay [1] was -3.16. In addition, the glutamate uptake change in assay [2] was -4.4%. For the same compound, in assay [8], the inclusion score was 2. The compound further returned an aggregation suppression score in [3] of 1.64. Also, in assay [4], the survival was 11.5 (inactive).
On to `c1ccc2c(c1)sc1ccccc12`, for which the inhibition in assay [6] was determined as 11%. Further, in assay [1], the rescue above control turned out to be 18.8. Further, the glutamate uptake change in [2] was -0.7%. The aggregation suppression score in assay [3] is 0.0947.
In the case of `C[C@@H]1O[C@@H](O[C@H]2C[C@@H](O)[C@]3(CO)[C@H]4[C@H](O)C[C@]5(C)[C@@H](C6=CC(=O)OC6)CC[C@]5(O)[C@@H]4CC[C@]3(O)C2)[C@H](O)[C@H](O)[C@H]1O`, the period change in assay [9] was -0.18 h (inactive). Moreover, the survival in assay [4] was 1.08 (inactive). The inhibition in assay [10] was -4% (inactive). For the same compound, the fluorescence ratio (interference) in assay [11] was 1 (inactive). Moreover, in assay [5], the remaining activity was 109% (inactive). Besides, the call in [12] was inactive.
In the case of `CC(C)[N+](C)(CCC(C(N)=O)(c1ccccc1)c1ccccc1)C(C)C`, in assay [6], the inhibition was found to be 22%. This compound had a rescue above control in assay [1] of -11.8. Also, the glutamate uptake change in assay [2] worked out at 20%. The inclusion score in assay [8] is 1.5. In assay [3], this compound returned an aggregation suppression score of 1.25. The survival in assay [4] was 6.08 (inactive).
Turning to `O=c1oc2ccccc2c(O)c1Cc1c(O)c2ccccc2oc1=O`, the fluorescence slope change in assay [7] was -7.2% (inactive). Further, the inhibition in assay [6] was determined as 3.41%. The glutamate uptake change in [2] was -38%. In assay [8], this compound came in with an inclusion score of 1. For the same compound, the aggregation suppression score in [3] worked out at 1.26. Further, in assay [4], the survival was 4.42 (inactive).
For `CC(=O)NC1CCSC1=O` (stereo unspecified), the survival in [4] is 5.75 (inactive).
As to `NC(=O)CN1CCCC1=O`, in assay [7], the fluorescence slope change is 61.1% (active). The inhibition is 13.3% in [6] and -4% (inactive) in assay [10]. The compound also registered a rescue above control in assay [1] of -11. In addition, the glutamate uptake change in assay [2] is -1.66%. Besides, the inclusion score in assay [8] came out at 2. Moreover, in assay [3], the aggregation suppression score came out at 1.37. The period change in [9] was 0.015 h (inactive). Moreover, the survival in [4] is 17.8 (inactive). For the same compound, in assay [11], the fluorescence ratio (interference) was 1 (inactive). Also, the remaining activity in assay [5] was 110% (inactive). The compound was called inactive in [12].
